Measured values: PubChem BioAssay (Tox21)
Records with an inconclusive call do not appear. Unmarked numbers belong to inactive results. Calls follow the shape of the dose curve; as a rule, active = well fitted cell-killing curve with a large enough effect in the repeat runs; inconclusive = weak or mixed curves; inactive = flat fitted curve, though single readings scatter.

Test: qHTS RealTime-Glo MT Cell Viability Assay in HepG2 cells - 8 hour (AID 1224873); also: nearly all actives have a fitted effect of over 55% in size
Conditions: RealTime-Glo luminescence; series mostly up to 76.8 µM; viability change, negative = cytotoxic: at the top concentration
Text: National Center for Advancing Translational Sciences [NCATS]
NIH Chemical Genomics Center [NCGC]
U.S. Environmental Protection Agency [EPA]
National Institutes of Environmental Health Sciences [NIEHS]
National Toxicology Program [NTP]
U.S. Food and Drug Administration [FDA]
Measure of cell viability is critical in the cell-base assay. Analysis of cell viability is necessary for the characterization of cell responses to cytotoxic drugs and environmental stress. A RealTime-Glo MT Cell Viability Assay to monitor cell viability in real time of continues cell culture during 40 hours of compound treatment was used to screen Tox21 10K library compounds in HepG2 cells. The RealTime-Glo MT Cell Viability Assay is a nonlytic, homogeneous, bioluminescent method to measure cell viability in real time using a simple, plate-based method. The assay involves adding NanoLuc luciferase and a cell-permeant prosubstrate to cells in culture. Viable cells reduce the proprietary prosubstrate to generate a substrate for NanoLuc luciferase. This substrate diffuses from cells into the surrounding culture medium, where it is rapidly used by the NanoLuc Enzyme to produce a luminescent signal. The signal correlates with the number of viable cells, making the assay well suited for cytotoxicity studies.
Tox21 Assay Protocol Summary:
The mixture of HepG2 cell suspension and reagents were dispensed at 600cells/6 ul/well in 1536-well tissue culture treated black solid bottom plates using a Multidrop dispenser. After the assay plates were incubated at a 37 C/5% CO2 incubator for 5 hours, 23 nL of compounds dissolved in DMSO, positive and negative controls was transferred to the assay plate by a pintool work station. The plates were incubated at 37 C for 40 hours. The luminescence intensity were measured at 0h, 8h, 16h, 24h, 32h and 40h time points using ViewLux plate reader during compound treatment.
% is scaled to controls: 0 for no effect and ±100 for the full control effect.

| SMILES | viability change, negative = cytotoxic |
| --- | --- |
| C=CCOc1c(Br)cc(C(C)(C)c2cc(Br)c(OCC=C)c(Br)c2)cc1Br | 2.79% [at 35.3 µM] |
| CCCOCCOCCOCCO | -0.252% |
| CCCCCCCCCCCCCCCCI | -19.7% [at 15.8 µM] |
| CC(=O)Nc1ccc(C)cc1 | 0.0657% |
| Cc1nc(C)nc(N2C[C@@H](C)N(c3ccnc([C@@H](C)O)n3)[C@@H](C)C2)n1 | 5.6% [at 35.3 µM] |
| Cc1nc2ccccc2c(=O)o1 | 2.58% |
| Nc1cc(Cl)cc(S(=O)(=O)O)c1O | -3.33% |
| O=C(O)c1ccccc1C(=O)OCc1ccccc1 | 2.36% |
| Oc1ccccc1Cc1ccccc1O | -15.7% |
| CCCCC(CC)CNC(=O)CC(C)OC(=O)CCC(=O)O (stereo not given) | -0.141% [at 35.3 µM] |
| Cc1ncc([N+](=O)[O-])n1CC(O)CCl (stereo not given) | -1.52% [at 35.3 µM] |
| CC(C)(c1ccc(Oc2ccc3c(c2)C(=O)OC3=O)cc1)c1ccc(Oc2ccc3c(c2)C(=O)OC3=O)cc1 | 1.88% |
| CC(C)CCCC(C)CC=O (stereo not given) | 5.54% |
| C[C@H]1O[C@H](O[C@H]2[C@H](O)[C@@H](O)[C@@H](O[C@H]3[C@H](O)[C@@H](O)[C@H](O)O[C@@H]3CO)O[C@@H]2CO)[C@H](O)[C@@H](O)[C@@H]1N[C@H]1C=C(CO)[C@@H](O)[C@H](O)[C@H]1O | 3.72% [at 35.3 µM] |
| COc1cc2c3cc1Oc1cc(ccc1O)C[C@@H]1c4c(cc(OC)c(O)c4Oc4ccc(cc4)C[C@@H]3N(C)CC2)CC[N+]1(C)C | 7.3% [at 35.3 µM] |
| CC(C)CCCCCCOC(=O)C1CCCCC1C(=O)OCCCCCCC(C)C (stereo not given) | 0% |
| O=CN1CCOCC1 | -4.48% |
| CCS(=O)(=O)CCn1c([N+](=O)[O-])cnc1C | 0.372% [at 35.3 µM] |
| F[Si-2](F)(F)(F)(F)F | 0.307% |
| C[Si]1(C)N[Si](C)(C)N[Si](C)(C)N1 | 6.4% |

| SMILES | viability change, negative = cytotoxic |
| --- | --- |
| c1ccccc1 | -12.9% |
| CCNC(=O)NCCCOc1cccc(CN2CCCCC2)c1 | 5.89% [at 35.3 µM] |
| Nc1cc(S(=O)(=O)O)ccc1S(=O)(=O)O | 1.85% |
| C1=C\CC/C=C\CC/1 | 2.07% |
| CC(C)COC(=O)/C=C/c1ccccc1 | 0.336% |
| NCCc1ccn[nH]1 | 5.53% [at 35.3 µM] |
| SCCSCCS | 2.44% |
| Cc1ccccc1C | 0.0146% |
| C=C(C)[C@@H]1CC[C@@H](C)C[C@@H]1O | 4.18% |
| C=C(C)C(=O)OC1CC(C)CC(C)(C)C1 (stereo not given) | -3% |
| COc1cc2c(Nc3ccc(Br)cc3F)ncnc2cc1OCC1CCN(C)CC1 | -0.0554% [at 35.3 µM] |
| O=C(O)c1ccc(OCCN2CCCCC2)cc1 | -1.73% [at 35.3 µM] |
| C=C(C)C(=O)OCCCCCCOC(=O)C(=C)C | -10.4% |
| CC(=O)OC(C(=O)c1ccccc1)c1ccccc1 (stereo not given) | 1.18% |
| FC(F)(F)c1ccc(Cl)cc1Cl | -4.02% |
| C=C[C@@H](C)CCC=C(C)C | 2.71% |
| CCNC(=O)/C=C/c1cccc(Br)c1 | 0.382% [at 35.3 µM] |
| CC(=O)OCCCc1ccccc1 | 2.27% |
| Nc1ccnc(=O)[nH]1 | 3.94% |
| CCCCCCCC/C=C\CCCCCCCC(=O)OC[C@@H](O)[C@H]1OC[C@H](O)[C@H]1O | 0.292% |
